# Experimental data published in PubChem BioAssay (NCATS).
# Results filed as inconclusive are left out. Calls of active or inactive are those of the source. Unless noted, calls come from the whole dose curve; as a rule, active = well fitted curve in the direction sought with a large enough effect; inconclusive = small, poorly fitted or top-dose-only effect, or another doubt; inactive = no such curve, though single readings can be large; an effect the other way counts as inactive or inconclusive.
# Test: qHTS profiling of the MIPE4 collection as inhibitors of Plasmodium falciparum (3D7) proliferation (AID 743344; call rule not given here;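 note: scaled between DMSO vehicle wells and 0.29 µM artemisinin as full inhibition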)
# Conditions: P. falciparum 3D7 in erythrocytes, SYBR Green DNA fluorescence, 72 h; at 28.5 µM unless noted
# How it was run: (§1)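 Erythrocytes infected with P. falciparum (0.3% parasitemia, 2.5% hematocrit) incubated with compounds 72 h at 37 C, 5% CO2. Lysis with saponin/Triton buffer containing SYBR Green I, overnight at room temperature in the dark; DNA fluorescence (485/535 nm) normalised to 0.29 uM artemisinin and DMSO.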
row,SMILES,"parasite growth, % of DMSO control"
1,CCOC(=O)C1=C(C)NC(C)=C(C(=O)OCC)C1c1ccccc1C=CC(=O)OC(C)(C)C,6.3%
2,C[C@@H]1CCC2[C@@H](C)[C@@H](O)O[C@@H]3O[C@@]4(C)CC[C@@H]1[C@@]23OO4 (stereo partly specified),5.03%
3,CCN(CC)Cc1cc(Nc2ccnc3cc(Cl)ccc23)ccc1O,4.69% [at 9.64 µM]

# Test: qHTS profiling of the MIPE4 collection as inhibitors of Plasmodium falciparum (DD2) proliferation (AID 743345; call rule not given here)
# Conditions: P. falciparum Dd2 in erythrocytes, SYBR Green DNA, 72 h; at 28.5 µM unless noted
# How it was run: as §1
row,SMILES,"parasite growth remaining, % of DMSO control (lower = more inhibition)"
1,CCOC(=O)C1=C(C)NC(C)=C(C(=O)OCC)C1c1ccccc1C=CC(=O)OC(C)(C)C,7.86%
2,C[C@@H]1CCC2[C@@H](C)[C@@H](O)O[C@@H]3O[C@@]4(C)CC[C@@H]1[C@@]23OO4 (stereo partly specified),6.44%
3,CCN(CC)Cc1cc(Nc2ccnc3cc(Cl)ccc23)ccc1O,9.46% [at 9.64 µM]

# Test: qHTS profiling of the MIPE4 collection as inhibitors of Plasmodium falciparum (DD2) proliferation (Rep 2) (AID 743346; call rule not given here)
# Conditions: P. falciparum Dd2 in erythrocytes, SYBR Green DNA, 72 h; at 28.5 µM unless noted
# How it was run: as §1
row,SMILES,"parasite growth, % of control (lower = inhibition)"
1,CCOC(=O)C1=C(C)NC(C)=C(C(=O)OCC)C1c1ccccc1C=CC(=O)OC(C)(C)C,19.9%
2,C[C@@H]1CCC2[C@@H](C)[C@@H](O)O[C@@H]3O[C@@]4(C)CC[C@@H]1[C@@]23OO4 (stereo partly specified),10.6%
3,CCN(CC)Cc1cc(Nc2ccnc3cc(Cl)ccc23)ccc1O,11.1% [at 9.64 µM]

# Test: qHTS profiling of the MIPE4 collection as inhibitors of Plasmodium falciparum (HB3) proliferation (AID 743347; call rule not given here;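 note: plate controls were DMSO vehicle wells for no effect and artemisinin wells for full effect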)
# Conditions: P. falciparum HB3 in erythrocytes, SYBR Green DNA, 72 h; at 28.5 µM unless noted
# How it was run: as §1
row,SMILES,"growth, % of control"
1,CCOC(=O)C1=C(C)NC(C)=C(C(=O)OCC)C1c1ccccc1C=CC(=O)OC(C)(C)C,11.8%
2,C[C@@H]1CCC2[C@@H](C)[C@@H](O)O[C@@H]3O[C@@]4(C)CC[C@@H]1[C@@]23OO4 (stereo partly specified),6.11%
3,CCN(CC)Cc1cc(Nc2ccnc3cc(Cl)ccc23)ccc1O,3.47% [at 9.64 µM]

# Test: qHTS assay to identify small molecule inhibitors of chordoma cells - UCH-1 (AID 1259355); note: nearly all actives have a fitted effect of over 55% in size; note: potency is the fitted concentration of half-maximal effect; for activity, negative = inhibition: % is set by controls: 0 for no effect and ±100 for the full control effect
# Conditions: UCH-1 chordoma viability, CellTiter-Glo, 48 h, combination, with auranofin plus four topoisomerase inhibitors; series mostly up to 46.1 µM; activity, negative = inhibition: at the top concentration
# How it was run: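 Luminescent ATP read-out (CellTiter-Glo, 30min at room temperature) measured viability of UCH-1 cells exposed for 48hr to test drugs at 15 concentrations, co-dosed with a five-agent combination of auranofin, camptothecin, doxorubicin, rubitecan and topotecan.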
SMILES,"activity, negative = inhibition",Potency
C=C[C@]1(C)C[C@@H](OC(=O)CSC(C)(C)CNC(=O)[C@H](N)C(C)C)[C@]2(C)[C@H](C)CC[C@]3(CCC(=O)[C@H]32)[C@@H](C)[C@@H]1O,-15.6% (inactive),–
CCNC(=O)[C@@H]1CCCN1C(=O)[C@H](CCCN=C(N)N)NC(=O)[C@H](CC(C)C)NC(=O)[C@@H](Cc1c[nH]c2ccccc12)NC(=O)[C@H](Cc1ccc(O)cc1)NC(=O)[C@H](CO)NC(=O)[C@H](Cc1c[nH]c2ccccc12)NC(=O)[C@H](Cc1cnc[nH]1)NC(=O)[C@@H]1CCC(=O)N1,–,31.6 µM (active)
CC[N+](C)(C)Cc1ccccc1Br,-22.4% [at 20.6 µM] (inactive),–
CCOC(=O)C1=C(C)NC(C)=C(C(=O)OCC)C1c1ccccc1C=CC(=O)OC(C)(C)C,-6.33% (inactive),–
CCC(=O)O[C@@H]1CC(=O)O[C@H](C)C/C=C/C=C/[C@H](O)[C@H](C)C[C@H](CC=O)[C@H](O[C@@H]2O[C@H](C)[C@@H](O[C@H]3C[C@@](C)(O)[C@@H](OC(=O)CC)[C@H](C)O3)[C@H](N(C)C)[C@H]2O)[C@H]1OC,-14.4% [at 20.6 µM] (inactive),–
C[C@@H]1CCC2[C@@H](C)[C@@H](O)O[C@@H]3O[C@@]4(C)CC[C@@H]1[C@@]23OO4 (stereo partly specified),-27.2% (inactive),–
CC1=C(/C=C/C(C)=C/C=C/C(C)=C/CO)C(C)(C)CCC1,-9.45% (inactive),–
CCN(CC)Cc1cc(Nc2ccnc3cc(Cl)ccc23)ccc1O,-28.9% [at 20.6 µM] (inactive),–
COc1cc([C@@H]2c3cc4c(cc3[C@@H](O[C@@H]3O[C@@H]5CO[C@@H](C)O[C@H]5[C@H](O)[C@H]3O)[C@H]3COC(=O)[C@H]23)OCO4)cc(OC)c1O,-13.6% (inactive),–
CNc1cc(OC)c(C(=O)N[C@H]2CCN(Cc3ccccc3)[C@H]2C)cc1Cl,2.84% (inactive),–
Clc1cc(Cl)c(OCC#CI)cc1Cl,-15% (inactive),–
CC1=C(/C=C/C(C)=C/C=C/C(C)=C/C=C/C=C(C)/C=C/C=C(C)/C=C/C2=C(C)C(=O)CCC2(C)C)C(C)(C)CCC1=O,-8.41% (inactive),–
CC1(C)S[C@@H]2[C@H](NC(=O)[C@@H](NC(=O)N3CCNC3=O)c3ccccc3)C(=O)N2[C@H]1C(=O)O,-17.8% [at 20.6 µM] (inactive),–
CO[C@H]1C[C@H](O[C@H]2[C@H](C)[C@@H](O[C@@H]3O[C@H](C)C[C@H](N(C)C)[C@H]3OC(C)=O)[C@@H](C)C[C@]3(CO3)C(=O)[C@H](C)[C@@H](OC(C)=O)[C@@H](C)[C@@H](C)OC(=O)[C@@H]2C)O[C@@H](C)[C@@H]1OC(C)=O,-19% [at 20.6 µM] (inactive),–
CCN(CC)CCOc1ccc(-c2nc3cc(Cl)ccc3s2)cc1,-8.7% (inactive),–

# Test: qHTS assay to identify small molecule inhibitors of chordoma cells - UCH-2 (AID 1259356); note: potency is the fitted concentration of half-maximal effect; for activity change, negative = inhibition: % is set by controls: 0 for no effect and ±100 for the full control effect
# Conditions: UCH-2 chordoma viability, CellTiter-Glo ATP luminescence, 48 h; series mostly up to 46.1 µM; activity change, negative = inhibition: at the top concentration
SMILES,"activity change, negative = inhibition",Potency
CCCCC(CC)COC(=O)CC(C(=O)OCC(CC)CCCC)S(=O)(=O)O (stereo unspecified),-12.1% (inactive),–
C=C[C@]1(C)C[C@@H](OC(=O)CSC(C)(C)CNC(=O)[C@H](N)C(C)C)[C@]2(C)[C@H](C)CC[C@]3(CCC(=O)[C@H]32)[C@@H](C)[C@@H]1O,5.26% (inactive),–
CCNC(=O)[C@@H]1CCCN1C(=O)[C@H](CCCN=C(N)N)NC(=O)[C@H](CC(C)C)NC(=O)[C@@H](Cc1c[nH]c2ccccc12)NC(=O)[C@H](Cc1ccc(O)cc1)NC(=O)[C@H](CO)NC(=O)[C@H](Cc1c[nH]c2ccccc12)NC(=O)[C@H](Cc1cnc[nH]1)NC(=O)[C@@H]1CCC(=O)N1,–,18.3 µM (active)
CC[N+](C)(C)Cc1ccccc1Br,-4.61% [at 20.6 µM] (inactive),–
N[C@H](C(=O)O)[C@@H]1CC(Cl)=NO1,-4.81% (inactive),–
CCOC(=O)C1=C(C)NC(C)=C(C(=O)OCC)C1c1ccccc1C=CC(=O)OC(C)(C)C,28.4% (inactive),–
CCC(=O)O[C@@H]1CC(=O)O[C@H](C)C/C=C/C=C/[C@H](O)[C@H](C)C[C@H](CC=O)[C@H](O[C@@H]2O[C@H](C)[C@@H](O[C@H]3C[C@@](C)(O)[C@@H](OC(=O)CC)[C@H](C)O3)[C@H](N(C)C)[C@H]2O)[C@H]1OC,7.16% [at 20.6 µM] (inactive),–
C[C@@H]1CCC2[C@@H](C)[C@@H](O)O[C@@H]3O[C@@]4(C)CC[C@@H]1[C@@]23OO4 (stereo partly specified),-11.1% (inactive),–
CC(Oc1ccccc1)C(=O)N[C@@H]1C(=O)N2[C@@H]1SC(C)(C)[C@@H]2C(=O)O (stereo partly specified),5.48% [at 20.6 µM] (inactive),–
OCCO[C@@H]1[C@@H](O)[C@H](O)[C@@H](CO)O[C@@H]1O,1.54% (inactive),–
COc1ccc(C[C@@H](C)NC[C@H](O)c2ccc(O)c(NC=O)c2)cc1,4.71% (inactive),–
CC1=C(/C=C/C(C)=C/C=C/C(C)=C/CO)C(C)(C)CCC1,8.4% (inactive),–
CC(O)CO (stereo unspecified),24% (inactive),–
IC(I)I,-13.7% (inactive),–
Cc1c(C)c2c(c(C)c1O)CC[C@@](C)(CCC[C@H](C)CCC[C@H](C)CCCC(C)C)O2,4.71% (inactive),–
CCN(CC)Cc1cc(Nc2ccnc3cc(Cl)ccc23)ccc1O,-3.24% [at 20.6 µM] (inactive),–
CC(=O)OCC(=O)[C@@]12OC3(CCCC3)O[C@@H]1C[C@H]1[C@@H]3CCC4=CC(=O)C=C[C@]4(C)[C@@]3(F)[C@@H](O)C[C@@]12C,7.08% (inactive),–

SMILES,"activity change, negative = inhibition",Potency
NCc1ccccc1CC(=O)N[C@@H]1C(=O)N2C(C(=O)O)=C(CSc3nnnn3CC(=O)O)CS[C@H]12,15% [at 20.6 µM] (inactive),–
O=C1C(=O)c2ncccc2-c2cccnc21,-28.3% (inactive),–
CCCC(=O)O[C@]1(C(=O)COC(C)=O)CC[C@H]2[C@@H]3C[C@H](F)C4=CC(=O)C=C[C@]4(C)[C@@]3(F)[C@@H](O)C[C@@]21C,6.63% (inactive),–
COc1cc([C@@H]2c3cc4c(cc3[C@@H](O[C@@H]3O[C@@H]5CO[C@@H](C)O[C@H]5[C@H](O)[C@H]3O)[C@H]3COC(=O)[C@H]23)OCO4)cc(OC)c1O,-1.86% (inactive),–
CNc1cc(OC)c(C(=O)N[C@H]2CCN(Cc3ccccc3)[C@H]2C)cc1Cl,-16.7% (inactive),–
Clc1cc(Cl)c(OCC#CI)cc1Cl,5.07% (inactive),–
O=S(=O)(O)O,4.5% (inactive),–
O=C1CSC2(CCN(CCCN3c4ccccc4Sc4ccc(Cl)cc43)CC2)N1,-17.7% (inactive),–
O=CCCCC=O,7.57% (inactive),–
CC1=C(/C=C/C(C)=C/C=C/C(C)=C/C=C/C=C(C)/C=C/C=C(C)/C=C/C2=C(C)C(=O)CCC2(C)C)C(C)(C)CCC1=O,-14% (inactive),–
CC1(C)S[C@@H]2[C@H](NC(=O)[C@@H](NC(=O)N3CCNC3=O)c3ccccc3)C(=O)N2[C@H]1C(=O)O,4.96% [at 20.6 µM] (inactive),–
C=C(NC(=O)C(=C)NC(=O)c1csc(C2=N[C@@H]3c4csc(n4)[C@H]4NC(=O)c5csc(n5)[C@H]([C@](C)(O)[C@@H](C)O)NC(=O)[C@H]5CSC(=N5)C(=CC)NC(=O)C([C@@H](C)O)NC(=O)c5csc(n5)[C@]3(CC2)NC(=O)[C@H](C)NC(=O)C(=C)NC(=O)[C@H](C)NC(=O)C([C@@H](C)CC)NC2C=Cc3c([C@H](C)O)cc(nc3C2O)C(=O)O[C@@H]4C)n1)C(N)=O (stereo partly specified),-3.47% [at 20.6 µM] (inactive),–
CCc1ccc2c(c1)N(CC(C)CN(C)C)c1ccccc1S2 (stereo unspecified),0.949% (inactive),–
CC(=O)Oc1c(C)cc(OCC(O)CNC(C)C)c(C)c1C (stereo unspecified),3.75% (inactive),–
CCCCCCCC/C=C\CCCCCCCC(=O)O,3.14% (inactive),–
CO[C@H]1C[C@H](O[C@H]2[C@H](C)[C@@H](O[C@@H]3O[C@H](C)C[C@H](N(C)C)[C@H]3OC(C)=O)[C@@H](C)C[C@]3(CO3)C(=O)[C@H](C)[C@@H](OC(C)=O)[C@@H](C)[C@@H](C)OC(=O)[C@@H]2C)O[C@@H](C)[C@@H]1OC(C)=O,6.09% [at 20.6 µM] (inactive),–
CCN(CC)CCOc1ccc(-c2nc3cc(Cl)ccc3s2)cc1,-1.62% (inactive),–
